# Laboratory results published in PubChem BioAssay (EPA / NIEHS).
# Results filed as inconclusive are left out. Calls of active or inactive are those of the source. How the source made its calls: active means hit-call score of the fitted dose curve at least 0.9, where 1 is the maximum; inconclusive means response in the unintended direction; inactive means score below 0.9.
# Read-out: organic anion transporter (SLCO1B1), SLCO1B1 (gene 10599)
# Test: CLD_SLCO1B1_6hr: CellzDirect (CLD) Gene Expression Assay for organic anion transporter (SLCO1B1) at 6 hours (AID 2283668)
# Method: CLD_6hr is a cell-based, multiplexed-readout assay that uses hepatocyte, a human liver primary cell, with measurements taken at 6 hours after chemical dosing in a 96-well plate.CLD_SLCO1B1_6hr is one of 16 assay component(s) measured or calculated from the CLD_6hr assay. It is designed to make measurements of mRNA induction, a form of inducible reporter, as detected with chemiluminescence signals by Quantitative Nuclease Protection Assay (qNPA) technology.Data from the assay component CLD_SLCO1B1_6hr was analyzed at the endpoint, CLD_SLCO1B1_6hr, in the positive analysis fitting direction relative to DMSO as the negative control and baseline of activity. Using a type of inducible reporter, gain-of-signal activity can be used to understand changes in the reporter gene as they relate to the gene SLCO1B1. Furthermore, this assay endpoint can be referred to as a primary readout. To generalize the intended target to other relatable targets, this assay endpoint is annotated to the transporter intended target family, where subfamily is organic anion transporter.
# Human hepatocyte cultures were treated daily for two consecutive days with fresh dosing solutions containing appropriate concentrations of the 320 ToxCast chemicals (chemical identities were blinded to CellzDirect and other ToxCast collaborators), vehicle control (0.2% DMSO), and positive control inducers as summarized in Table 1. Due to the large number of treatment groups and chemicals examined, the ToxCast chemicals were divided into two groups (spanning two independent cultures of hepatocytes from separate donor preparations (Hu778: ToxCast plates 1 and 2; Hu776: ToxCast plates 3 and 4). Each preparation of human hepatocyte cultures was treated with respective vehicle control, medium only control, set of six positive controls/reference chemicals for the five hepatic receptor pathways, and a subset of eight of the ToxCast chemicals (indoxacarb, pyrithiobac-sodium, norflurazon, cyhalofop-butyl, methomyl, thiram, acetochlor, and propiconazole). These replicate data, coupled with internal replicates designed within the blinded ToxCast chemical library, provided additional data to evaluate interindividual differences between hepatocyte preparations and their potential impact on chemical profiles.Cell morphology and integrity were evaluated using phase-contrast microscopy as an indicator of hepatocyte cell health (Tyson & Green, 1987). Cultures for each treatment group (i.e., media, vehicle [0.2% DMSO], positive control inducers [multiple concentrations], and the ToxCast chemicals [multiple concentrations]) were observed and cell morphology was assessed relative to vehicle control cultures at each harvest time point (0, 6, 24, or 48 h). […] Images were evaluated at the conclusion of the study to assess changes in cell integrity and account for the effects of chemical exposure on uncharacteristic changes in concentration-dependent gene expression profiles. The results from these determinations of apparent cytotoxicity were annotated (yes/no) alongside the corresponding qNPA data for reference.At the conclusion of each treatment period, hepatocyte cultures (96-well) were washed with 1 volume of HBSS, lysed by addition of 25 ul ArrayPlate lysis buffer (HTG, Tucson, AZ), and 70 ul/well of Denaturation Oil, denatured by incubation at 95C for 10 min, and frozen at approximately -70C until analysis by nuclease protection assay (qNPA) (Roberts et al., 2007). For qNPA analysis, cell lysates were thawed at 50C for approximately 30 min, qNPA probes were added, and samples were incubated at 95C for 10 min to begin the detection process by denaturing the target RNA, dissociating the duplexes and secondary structure hybridization. At the conclusion of the hybridization period, S1 nuclease reagent was added to each sample to digest all nonprotected nucleotides at 50C for 60-90 min. […]
Compound,outcome,AC50
CCc1cccc(CC)c1N(COC)C(=O)CCl,inactive,–
CC(=NC#N)N(C)Cc1ccc(Cl)nc1,inactive,–
CCCSP(=O)(OCC)SCCC,inactive,–
CCCOc1nn(C(=O)NS(=O)(=O)c2ccccc2C(=O)OC)c(=O)n1C,inactive,–
COP(=O)(NC(C)=O)SC (configuration not stated),inactive,–
Cc1nn(-c2cc(NS(C)(=O)=O)c(Cl)cc2Cl)c(=O)n1C(F)F,inactive,–
CCOP(=O)(OCC)Oc1cc(C)nc(C(C)C)n1,inactive,–
CCC(=NOC/C=C/Cl)C1=C(O)CC(C2CCOCC2)CC1=O (configuration not stated),inactive,–
CON=C(C(=O)OC)c1ccccc1CON=C(C)c1cccc(C(F)(F)F)c1,inactive,–
CCOP(=S)(OCC)OC(Cl)C(Cl)(Cl)Cl (configuration not stated),inactive,–
CNC(=O)ON=C(SC)C(=O)N(C)C,inactive,–
CC(C)N(C(=O)SCC(Cl)=C(Cl)Cl)C(C)C,inactive,–
O=[N+]([O-])c1cc(C(F)(F)F)c(Cl)c([N+](=O)[O-])c1Nc1ncc(C(F)(F)F)cc1Cl,inactive,–
CCCOCC(=Nc1ccc(Cl)cc1C(F)(F)F)n1ccnc1,inactive,–
CC[C@H](C)[C@H]1O[C@]2(C=C[C@@H]1C)C[C@@H]1C[C@@H](C/C=C(\C)[C@@H](O[C@H]3C[C@H](OC)[C@@H](O[C@H]4C[C@H](OC)[C@@H](NC)[C@H](C)O4)[C@H](C)O3)[C@@H](C)/C=C/C=C3\CO[C@@H]4[C@H](O)C(C)=C[C@@H](C(=O)O1)[C@]34O)O2,–,30.7 µM (active)
CCOP(=O)(NC(C)C)Oc1ccc(SC)c(C)c1 (configuration not stated),inactive,–
CSc1nc(NC(C)C)nc(NC(C)C)n1,inactive,–
O=c1ccc(=O)[nH][nH]1,inactive,–
CCc1cnc(C2=NC(C)(C(C)C)C(=O)N2)c(C(=O)O)c1 (configuration not stated),inactive,–

Compound,outcome,AC50
Cc1ccn2nc(S(=O)(=O)Nc3c(F)cccc3F)nc2n1,inactive,–
CCCCOC(=O)c1ccccc1C(=O)O,inactive,–
CCOP(=O)(SC(C)CC)N1CCSC1=O (configuration not stated),inactive,–
CC(COc1ccc(Oc2ccccc2)cc1)Oc1ccccn1 (configuration not stated),inactive,–
CCOP(=S)(OCC)Oc1cc(C)nc(C(C)C)n1,inactive,–
N#CSCSC#N,inactive,–
S=C1NCCN1,inactive,–
C[Si](Cn1cncn1)(c1ccc(F)cc1)c1ccc(F)cc1,inactive,–
CCCSP(=O)(OCC)Oc1ccc(Br)cc1Cl (configuration not stated),inactive,–
C=C(C)[C@H]1Cc2c(ccc3c2O[C@@H]2COc4cc(OC)c(OC)cc4[C@@H]2C3=O)O1,inactive,–
CCC(CC)Nc1c([N+](=O)[O-])cc(C)c(C)c1[N+](=O)[O-],inactive,–
C#CCC1=C(C)C(OC(=O)C2C(C=C(C)C)C2(C)C)CC1=O (configuration not stated),inactive,–
COc1ccc(C(=CC(=O)N2CCOCC2)c2ccc(Cl)cc2)cc1OC,inactive,–
CCOP(=S)(Oc1cnc(C(C)(C)C)nc1)OC(C)C (configuration not stated),inactive,–
CSc1nnc(C(C)(C)C)c(=O)n1N,inactive,–
COP(=O)(OC)OC(Br)C(Cl)(Cl)Br (configuration not stated),inactive,–
COP(=O)(OC)C(O)C(Cl)(Cl)Cl (configuration not stated),inactive,–
CC1=NNC(=O)N(/N=C/c2cccnc2)C1,inactive,–
